Source: PubChem BioAssay (Tox21)
Unmarked numbers belong to inactive results. Inconclusive results are not listed. Entries that show only a call come without a potency. Active and inactive are the calls of the source. Unless noted, calls come from the whole dose curve; as a rule, active = well fitted curve in the direction sought with a large enough effect in the repeat runs; inconclusive = weak or mixed curves; inactive = no such curve, though single readings can be large; an effect the other way counts as inactive or inconclusive.

Tests used:
[1] = qHTS assay to identify small molecule agonists of the hypoxia (HIF-1) signaling pathway - cell viability counter screen (AID 1224844; calls by dose curve; note: nearly all actives have a fitted effect of over 50% in size)
Outline: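 CellTiter-Glo luminescence read-out, 30 min RT, taken in the same wells as the beta-lactamase HRE reporter assay; HRE-bla ME-180 cells, 0.5% dialyzed FBS, 17 hr compound treatment at 37C, 5% CO2.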

[2] = qHTS assay to identify small molecule agonists of H2AX (AID 1224845; active = well fitted activation curve with a large enough effect in the signal ratio in the repeat runs, not every such curve was filed as active; the % refers to the signal ratio)
Outline: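 Phospho-H2AX Ser139 measured by HTRF (ex 320 nm; em 665 and 620 nm) after 24 hr antibody incubation. Compounds, 15 concentrations, 0.76% DMSO, were applied to CHO-K1 cells for 3hr at 37C before lysis.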

[3] = qHTS assay to identify small molecule agonists of the hypoxia (HIF-1) signaling pathway (AID 1224846; active = well fitted activation curve with a large enough effect in the signal ratio in the repeat runs, not every such curve was filed as active; the % refers to the signal ratio)
Outline: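 Beta-lactamase FRET read-out (CCF4-AM substrate) from ME-180 cells carrying an HRE-driven bla reporter, after 17 hrs compound exposure at 37C/5% CO2. Cells were seeded at 2,000 per well in 0.5% dialyzed FBS medium and preincubated 5 hrs.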

[4] = qHTS assay to identify small molecule agonists of H2AX - cell viability counter screen (AID 1224847; calls by dose curve; note: nearly all actives have a fitted effect of over 30% in size; note: potency is the fitted concentration of half-maximal effect)
Outline: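 Quantitative HTS viability measurement: CHO-K1 wild-type cells in serum (10% FBS) medium, short 3 hr drug exposure at 37C with 0.76% DMSO, CellTiter-Glo luminescent detection.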

[5] = qHTS RealTime-Glo MT Cell Viability Assay in HepG2 cells - 24 hour (AID 1224867); note: nearly all actives have a fitted effect of over 50% in size
Outline: (§1)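 Tox21 10K library screened in qHTS format on HepG2 cells carrying RealTime-Glo reagents. Compounds were added after a 5 h preincubation, and the luminescent signal from continuous culture was measured repeatedly during 40 h treatment.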

[6] = qHTS RealTime-Glo MT Cell Viability Assay in HEK293 cells - 32 hour (AID 1224868); note: top concentration of the series differs between compounds; nearly all actives have a fitted effect of over 50% in size
Outline: (§2)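 Luminescence generated by NanoLuc from substrate produced by living HEK293 cells served as the viability signal. Each value reflects the reading at its stated time point during continuous 40 h compound exposure at 37 C.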

[7] = A CellTox Green Cytotoxicity Assay to monitor cytotoxicity in HEK293 cells - 0 hour (AID 1224869); note: nearly all actives have a fitted effect of over 50% in size
Outline: (§3)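 Read-out: fluorescence of a cell-impermeant cyanine dye staining DNA of dead cells, proportional to cytotoxicity. HEK293, 600 cells/well with reagent, compound (23 nL DMSO) added after 5 h; reads at 0, 8, 16, 24, 32, 40 h.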

[8] = qHTS RealTime-Glo MT Cell Viability Assay in HepG2 cells - 40 hour (AID 1224870); note: nearly all actives have a fitted effect of over 50% in size
Outline: (§4)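 Real-time viability: cells seeded at 600 per well together with NanoLuc and cell-permeant prosubstrate, compounds added after 5 h incubation. Luminescence tracked at 0, 8, 16, 24, 32 and 40 h of exposure.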

[9] = A CellTox Green Cytotoxicity Assay to monitor cytotoxicity in HEK293 cells - 40 hour (AID 1224871); note: nearly all actives have a fitted effect of over 45% in size
Outline: as §3

[10] = qHTS RealTime-Glo MT Cell Viability Assay in HEK293 cells - 16 hour (AID 1224872)
Outline: as §2

[11] = qHTS RealTime-Glo MT Cell Viability Assay in HepG2 cells - 8 hour (AID 1224873); note: nearly all actives have a fitted effect of over 55% in size
Outline: as §4

[12] = qHTS RealTime-Glo MT Cell Viability Assay in HEK293 cells - 40 hour (AID 1224874); conditions: RealTime-Glo luminescence; max response: hits give low values; note: nearly all actives have a fitted effect of over 50% in size
Outline: (§5)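 Luminescence readout at each listed time point; HEK293, 600 cells/well, RealTime-Glo MT reagent added with cells; compounds pinned (23 nL in DMSO) after 5 h at 37 C; continuous culture at 37 C.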

[13] = A CellTox Green Cytotoxicity Assay to monitor cytotoxicity in HEK293 cells - 24 hour (AID 1224875); note: nearly all actives have a fitted effect of over 45% in size
Outline: as §3

[14] = A CellTox Green Cytotoxicity Assay to monitor cytotoxicity in HepG2 cells - 16 hour (AID 1224876); note: nearly all actives have a fitted effect of over 45% in size
Outline: (§6)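 HepG2, 600 cells/well premixed w/ CellTox Green; 5 h settle, 37 C/5% CO2; pintool cpd add (DMSO); 37 C, 40 h; fluorescence read at 0, 8, 16, 24, 32, 40 h.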

[15] = qHTS RealTime-Glo MT Cell Viability Assay in HepG2 cells - 32 hour (AID 1224877); note: nearly all actives have a fitted effect of over 55% in size
Outline: as §1

[16] = A CellTox Green Cytotoxicity Assay to monitor cytotoxicity in HepG2 cells - 24 hour (AID 1224878); note: nearly all actives have a fitted effect of over 45% in size
Outline: as §6

[17] = A CellTox Green Cytotoxicity Assay to monitor cytotoxicity in HepG2 cells - 40 hour (AID 1224879); note: nearly all actives have a fitted effect of over 40% in size
Outline: as §6

[18] = qHTS RealTime-Glo MT Cell Viability Assay in HEK293 cells - 0 hour (AID 1224880)
Outline: as §5

[19] = qHTS assay to identify small molecule antagonists of the estrogen related receptor (ERR) signaling pathway from Tox21 library (AID 1224848); note: nearly all actives have a fitted effect of over 50% in size
Outline: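 ERR cell line, 2,000 cells/well. 6 h settle, then compound (DMSO) added; 18 h at 37 C; ONE-Glo luminescence after 30 min RT.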

[20] = qHTS assay to identify small molecule agonists of the estrogen related receptor (ERR) signaling pathway from Tox21 library (AID 1224849; calls by dose curve; note: nearly all actives have a fitted effect of over 15% in size); conditions: ERR reporter cell line, ONE-Glo luciferase, 18 h; at 92.4 µM (top of the series) unless noted
Outline: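 Luminescence readout (ONE-Glo, 30 min RT) after 18 h compound exposure at 37 C of NTP-supplied ERR reporter cells; cells were plated 6 h before compound addition by pin tool.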

SMILES | Potency [1] | Potency [2] | outcome [3] | Potency [4] | Potency [5] | Potency [6] | Potency [7] | Potency [8] | Potency [9] | Potency [10] | Potency [11] | max response [12] | Potency [13] | Potency [14] | Potency [15] | Potency [16] | Potency [17] | Potency [18] | Potency [19] | activity change, positive = activation [20]
CCCCCCCCCC=O | inactive | inactive | inactive | inactive | inactive | inactive | inactive | inactive | inactive | inactive | inactive | 7.4% | inactive | inactive | inactive | inactive | inactive | inactive | – | –
CC1(C)[C@H]2CC[C@]1(C)[C@H](O)C2 | inactive | inactive | inactive | 1600 nM (active) | inactive | inactive | inactive | inactive | inactive | inactive | inactive | -5.57% | inactive | inactive | inactive | inactive | inactive | inactive | – | –
CN(C)CCCOc1nn(Cc2ccccc2)c2ccccc12 | inactive | inactive | inactive | inactive | inactive | – | inactive | – | inactive | inactive | inactive | – | inactive | – | inactive | – | – | – | inactive | -2.65% [at 42.5 µM]
O=C(Cl)c1ccc([N+](=O)[O-])cc1 | inactive | inactive | inactive | inactive | inactive | inactive | inactive | inactive | inactive | inactive | inactive | 7.36% | inactive | inactive | – | inactive | inactive | inactive | – | –
C[Si](C)O[Si](C)(C)O[Si](C)(C)O[Si](C)C | inactive | inactive | inactive | inactive | inactive | inactive | inactive | inactive | inactive | – | inactive | 7.78% | inactive | inactive | inactive | inactive | inactive | inactive | – | –
CCCCCC(CO)CCC (configuration not stated) | inactive | inactive | inactive | inactive | inactive | inactive | inactive | inactive | inactive | – | inactive | 1.02% | inactive | inactive | inactive | inactive | inactive | inactive | inactive | 2.67%
CN1CCN(C2=Nc3ccccc3Sc3ccc(Cl)cc32)CC1 | inactive | inactive | inactive | inactive | inactive | inactive | inactive | inactive | inactive | inactive | inactive | -9.09% | inactive | inactive | inactive | inactive | inactive | inactive | inactive | 1.89% [at 42.5 µM]
